Source: PubChem BioAssay
“And” between values parts separate entries of the source, which are not always exact repeats. Equal entries are not always repeated. The source made the active and inactive calls.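 The calls were made as follows, unless noted: active = normalized viability below 100% at a tested concentration; inactive = the rest.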

Experiments:
[1] = drug combination growth inhibition, ovarian cancer – cell-based, oncology-focused library, rucaparib conditional, profiling panel (AID 1508598); conditions: patient-derived ovarian cancer cells, CellTiter-Glo viability, 144 h, stronger effect = lower value
[2] = target: NAD(+) hydrolase SARM1 (Homo sapiens) (UniProt Q6SZW1); experiment: blocking NAD cleavage by SARM1 SAM-TIR – cell lysate, NAD-Glo luminescence (AID 1508614;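 active = compound whose remaining NAD level is above about 45 nM, limit read from the data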;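 also: higher remaining NAD means stronger inhibition of SARM1 NADase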); conditions: SAM-TIR HEK293T lysate NADase, at 1 µM, stronger effect = higher value
Sequence of NAD(+) hydrolase SARM1 (Homo sapiens) (Q6SZW1 whole entry, looked up, the tested form may be a part): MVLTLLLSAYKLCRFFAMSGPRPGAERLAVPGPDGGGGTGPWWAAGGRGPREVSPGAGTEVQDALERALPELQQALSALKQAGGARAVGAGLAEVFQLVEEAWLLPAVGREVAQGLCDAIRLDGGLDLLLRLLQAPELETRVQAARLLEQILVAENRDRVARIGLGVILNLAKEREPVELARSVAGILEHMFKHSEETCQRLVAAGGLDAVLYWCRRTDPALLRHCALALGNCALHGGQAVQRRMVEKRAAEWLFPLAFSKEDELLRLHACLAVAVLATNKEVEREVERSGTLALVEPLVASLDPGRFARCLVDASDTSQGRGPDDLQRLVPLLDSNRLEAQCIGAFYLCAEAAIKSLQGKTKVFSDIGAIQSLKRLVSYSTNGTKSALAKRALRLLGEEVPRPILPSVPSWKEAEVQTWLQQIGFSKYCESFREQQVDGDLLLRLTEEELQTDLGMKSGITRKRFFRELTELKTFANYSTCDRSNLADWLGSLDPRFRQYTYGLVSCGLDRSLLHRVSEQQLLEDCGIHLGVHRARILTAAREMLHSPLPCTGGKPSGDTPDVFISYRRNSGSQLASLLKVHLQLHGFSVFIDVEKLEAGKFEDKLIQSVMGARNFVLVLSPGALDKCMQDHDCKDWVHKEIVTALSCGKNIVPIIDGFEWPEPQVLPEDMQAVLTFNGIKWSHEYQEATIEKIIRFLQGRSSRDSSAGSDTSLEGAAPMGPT

[3] = target: Mitogen-activated protein kinase 7 (Homo sapiens) (UniProt Q13164); experiment: Gal4-ERK5 driven luciferase induction – cell-based, HTS, primary screen (AID 1508626;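 active = luciferase signal above three times the same-plate solvent-only control wells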;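 also: luciferase driven by Gal4-ERK5 fusion binding five Gal4 sites before minimal TATA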); conditions: HeLa Gal4-ERK5 transactivation, 18 h, at 5 µM, stronger effect = higher value
Sequence of Mitogen-activated protein kinase 7 (Homo sapiens) (Q13164 whole entry, looked up, the tested form may be a part): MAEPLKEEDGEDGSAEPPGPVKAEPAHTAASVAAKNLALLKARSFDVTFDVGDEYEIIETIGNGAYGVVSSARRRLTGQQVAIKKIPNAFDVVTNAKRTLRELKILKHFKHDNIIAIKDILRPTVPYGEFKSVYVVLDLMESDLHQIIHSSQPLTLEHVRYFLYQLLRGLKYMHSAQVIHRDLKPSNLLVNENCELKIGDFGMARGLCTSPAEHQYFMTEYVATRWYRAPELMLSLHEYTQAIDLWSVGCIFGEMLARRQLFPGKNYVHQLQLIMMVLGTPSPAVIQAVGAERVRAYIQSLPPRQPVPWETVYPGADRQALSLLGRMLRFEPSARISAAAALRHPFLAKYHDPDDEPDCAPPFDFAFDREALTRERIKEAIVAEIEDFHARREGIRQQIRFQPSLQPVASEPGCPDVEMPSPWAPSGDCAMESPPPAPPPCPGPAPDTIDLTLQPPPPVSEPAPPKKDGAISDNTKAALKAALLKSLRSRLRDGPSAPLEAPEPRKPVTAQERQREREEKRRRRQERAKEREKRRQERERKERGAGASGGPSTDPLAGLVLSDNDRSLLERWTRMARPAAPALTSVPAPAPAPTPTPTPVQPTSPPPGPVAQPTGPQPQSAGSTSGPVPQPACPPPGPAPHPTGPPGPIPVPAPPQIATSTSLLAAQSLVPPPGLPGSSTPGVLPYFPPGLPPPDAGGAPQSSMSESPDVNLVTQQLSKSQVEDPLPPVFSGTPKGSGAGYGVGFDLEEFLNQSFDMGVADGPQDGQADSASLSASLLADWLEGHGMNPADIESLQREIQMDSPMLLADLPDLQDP

[4] = growth inhibition, single agents and combos, ICB984, cell-based, cisplatin or BGB combos, synergistic combos for chromothripsis tumors (AID 1671451; call rule not given here;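 also: cells exposed for 96 hours before readout; 0% = vehicle DMSO and 100% = killing by high DMSO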); conditions: ICB984 medulloblastoma cells, drug combinations, stronger effect = higher value
F380Y = experiment: BK channel mutant inhibitors and activators – cell-based, U2OS BacMam, thallium flux, beta subunits, selectivity assay, profiling panel (AID 1259406;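 active = thallium flux through the channel raised or lowered by more than 3 SD from vehicle-only wells, actives on both sides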;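 also: initial slope of Thallos dye fluorescence rise after thallium is added; log ratio against the mean of 0.3% DMSO vehicle wells on the same plate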); conditions: U2OS BacMam BK variants, at 30 µM
F380Y/beta1 = experiment: as above; conditions: U2OS BacMam BK variants, at 30 µM
F380Y/beta2Delta = experiment: as above; conditions: U2OS BacMam BK variants, at 30 µM
[5] = Wnt pathway potentiators raising nuclear beta-catenin – imaging, WNT3A-conditioned medium, mouse C2C12, NPC library, primary screen (AID 1117326; in the data active = nuclear beta-catenin stimulation mostly above about 4.2%, no sharp cut-off; inactive = mostly below about 10%); conditions: stronger effect = higher value
[6] = stimulators of insulin release from INS-1E, primary screen, cell-based, 5 mM glucose, NPC library (AID 1117329;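 active = compound raises insulin release from rat beta cells at 5 mM glucose, no numeric limit stated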); conditions: rat INS-1E insulin secretion, at 10 µM, stronger effect = higher value
[7] = growth inhibition of GSK3B-pretreated HCT116 cells – cell-based, CellTiter-Glo, 0.2 to 20 µM (AID 1117336;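 active = compounds lowering colon cancer cell viability after pretreatment blocking the GSK3B kinase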); conditions: HCT116 viability after GSK3B inhibitor, at 20 µM, stronger effect = higher value
[8] = inhibition of endothelial tube formation, primary screen, imaging, VEGF stimulated, CD31 staining, tube area, NPC library (AID 1117340;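 active = compound that reduces growth-factor-driven endothelial tube area in a mixed cell culture, no cutoff stated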); conditions: VEGF-stimulated ADSC/ECFC co-culture, at 10 µM, stronger effect = higher value
[9] = GLP1 release stimulators, primary, NCI-H716, NPC library (AID 1117341;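 active = compound raises GLP1 secretion from the human gut endocrine cells, with no numeric limit stated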); conditions: NCI-H716 cells, at 10 µM, stronger effect = higher value
[10] = HCT116 colon cancer cell growth inhibition, primary screen, CellTiter-Glo luminescence, NPC library (AID 1117342;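 active = compounds that lower survival of HCT116 colon cancer cells in the luminescence readout, no numeric limit stated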); conditions: at 20 µM (top of the series)
[11] = reduced SW480 viability measured with CellTiter-Glo, NPC library, primary (AID 1117343;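 active = compounds that lower viability of the colon cancer cells in the luminescence readout, with no numeric limit stated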); conditions: CellTiter-Glo luminescence; at 20 µM (top of the series)
[12] = NPC library primary testing for decreased DLD-1 cell viability via CellTiter-Glo (AID 1117346;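 active = compounds that lower survival of DLD-1 colon cancer cells in the luminescence readout, no cutoff given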); conditions: DLD-1 viability, CellTiter-Glo luminescence; at 20 µM (top of the series)
[13] = target: 6-phosphogluconate dehydrogenase, decarboxylating (Homo sapiens) (UniProt P52209); experiment: inhibition of human phosphogluconate dehydrogenase – biochemical, recombinant enzyme, NADPH absorbance, primary screen (AID 1159550;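 active = at least 20% inhibition of 6-phosphogluconate dehydrogenase activity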); conditions: recombinant 6PGD, NADPH absorbance 341 nm; at 10 µM; stronger effect = higher value
Sequence of 6-phosphogluconate dehydrogenase, decarboxylating (Homo sapiens) (P52209 whole entry, looked up): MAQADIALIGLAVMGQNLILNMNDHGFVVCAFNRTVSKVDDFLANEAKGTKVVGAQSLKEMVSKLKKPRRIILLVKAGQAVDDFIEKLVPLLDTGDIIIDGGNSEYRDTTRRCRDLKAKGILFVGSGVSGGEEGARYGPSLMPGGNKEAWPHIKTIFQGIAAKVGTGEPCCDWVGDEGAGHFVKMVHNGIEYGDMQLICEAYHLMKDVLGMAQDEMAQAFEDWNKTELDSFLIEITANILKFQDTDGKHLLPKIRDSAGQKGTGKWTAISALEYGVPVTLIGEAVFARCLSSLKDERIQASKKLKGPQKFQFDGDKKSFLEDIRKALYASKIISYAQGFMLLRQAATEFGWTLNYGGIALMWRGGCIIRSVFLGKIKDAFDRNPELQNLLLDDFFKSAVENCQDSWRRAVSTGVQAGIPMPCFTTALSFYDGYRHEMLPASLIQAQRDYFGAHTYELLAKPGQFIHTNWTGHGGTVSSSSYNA

[14] = modulation of C. elegans fzo-1 (AID 1259413; call rule not given here;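 also: fzo-1 mutant C. elegans worms in liquid wells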); conditions: C. elegans fzo-1 modulator screen, mean read-out; stronger effect = higher value
[15] = EMT-state selective cytotoxicity in co-culture – imaging, PC-3E GFP, TEM4-18 mCherry, primary screen (AID 1345086;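 active = compounds killing one labelled cell type while sparing the other, by normalised counts and ratio limits, not self-fluorescent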;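 as to all read-outs here: cells exposed to compound for 72 h before imaging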;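 as to red/green cell ratio (normalised): normalised mesenchymal count divided by normalised epithelial count so high means epithelial killing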); conditions: PC-3E GFP / TEM4-18 mCherry co-culture, imaging cell counts, at 1 µM; for red/green cell ratio (normalised): actives lie on both sides, counts scaled to control wells, 1 = unselective
[16] = MELAS cybrid and Rieske KO viability enhancers – cell-based, MELAS cybrids, Rieske KO mouse fibroblasts, CellTiter-Glo, primary screen (AID 1508586;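 active = mean z-score across replicates of 1.96 or higher in either the MELAS or the Rieske mutant cell line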;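 also: z relative to plate mean and SD of compound and empty wells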); conditions: low glucose
[17] = viability loss with induced miR-34 in A549 – imaging, A549 dox-inducible miR-34, nuclei and caspase counts, primary screen (AID 1347080;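 active = compounds whose cell count with miR-34 switched on is under 0.7 times the count with it off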); conditions: A549 miR-34 inducible, Hoechst nuclei count, 48 h
[18] = measured here: epithelial PC-3E GFP cell survival
[19] = measured here: mesenchymal TEM4-18 mCherry cell survival
[20] = MELAS cybrid survival, CellTiter-Glo 48 h, stronger effect = higher value
[21] = Rieske KO mouse fibroblast survival, CellTiter-Glo 72 h
[22] = stronger effect = lower value, cell number ratio, induced over uninduced
[23] = measured here: relative caspase fold change +Dox/-Dox
[24] = measured here: total cells with miR-34 induction, stronger effect = lower value
[25] = measured here: total cells without miR-34 induction

## O=c1[nH]cc(F)c(=O)[nH]1
[1]; at 0.0195 µM, OCI-P5x cells, with rucaparib 20 µM, 100% = cells with rucaparib alone
  viability: 111% (inactive)
[1]; at 0.0195 µM, OCI-P5x cells, without rucaparib
  viability: 106% (inactive)
[1]; at 0.0781 µM, OCI-C5x cells, with rucaparib 10 µM, 100% = cells with rucaparib alone
  viability: 103% (inactive)
[1]; at 0.0781 µM, OCI-C5x cells, without rucaparib
  viability: 102% (inactive)
[1]; at 0.0781 µM, OCI-P5x cells, with rucaparib 20 µM, 100% = cells with rucaparib alone
  viability: 106% (inactive)
[1]; at 0.0781 µM, OCI-P5x cells, without rucaparib
  viability: 102% (inactive)
[1]; at 0.313 µM, OCI-C5x cells, with rucaparib 10 µM, 100% = cells with rucaparib alone
  viability: 121% (inactive)
[1]; at 0.313 µM, OCI-C5x cells, without rucaparib
  viability: 105% (inactive)
[1]; at 0.313 µM, OCI-P5x cells, with rucaparib 20 µM, 100% = cells with rucaparib alone
  viability: 99.1% (active)
[1]; at 0.313 µM, OCI-P5x cells, without rucaparib
  viability: 100% (inactive)
[1]; at 1.25 µM, OCI-C5x cells, with rucaparib 10 µM, 100% = cells with rucaparib alone
  viability: 145% (inactive)
[1]; at 1.25 µM, OCI-C5x cells, without rucaparib
  viability: 123% (inactive)
[1]; at 1.25 µM, OCI-P5x cells, with rucaparib 20 µM, 100% = cells with rucaparib alone
  viability: 99.6% (active)
[1]; at 1.25 µM, OCI-P5x cells, without rucaparib
  viability: 102% (inactive)
[1]; at 5 µM, OCI-C5x cells, with rucaparib 10 µM, 100% = cells with rucaparib alone
  viability: 236% (inactive)
[1]; at 5 µM, OCI-C5x cells, without rucaparib
  viability: 146% (inactive)
[1]; at 5 µM, OCI-P5x cells, with rucaparib 20 µM, 100% = cells with rucaparib alone
  viability: 82.4% (active)
[1]; at 5 µM, OCI-P5x cells, without rucaparib
  viability: 73.4% (active)
[2]
  remaining NAD: 10 nM (inactive)
[3]
  luciferase signal: 80 AU (inactive)
[4]; BGB IC20 combo, at 0.005 µM
  inhibition: -34.1%
[4]; BGB IC40 combo, at 0.005 µM
  inhibition: -27.4%
[4]; BGB IC40 combo, at 0.05 µM
  inhibition: 5.15%
[4]; at 0.5 µM
  inhibition: 0.32% (inactive)
[4]; cisplatin combo, at 0.05 µM
  inhibition: 5.15%
[4]; cisplatin combo, at 0.5 µM
  inhibition: 7.66%
[4]; cisplatin combo, at 5 µM
  inhibition: -4.18%
[4]; measured here: 5 uM single agent, at 5 µM
  inhibition: -20.2%
F380Y
  log fold change Tl+ flux: -0.0334 (inactive)
F380Y/beta1
  log fold change Tl+ flux: 0.0119 (inactive)
F380Y/beta2Delta
  log fold change Tl+ flux: -0.0613 (inactive)

## COC(=O)Nc1nc2ccc(C(=O)c3ccccc3)cc2[nH]1
[5]; at 10 µM
  nuclear beta-catenin stimulation: 78.6% (active)
[5]; stimulation, at 2 µM
  nuclear beta-catenin stimulation: 42.2%
[6]
  insulin secretion stimulation: -0.3% (inactive)
[7]
  viability decrease: 10.7% (inactive)
[8]
  tube area decrease: 102% (active)
[9]
  GLP1 secretion stimulation: 2.2% (inactive)
[10]
  inhibition of viability: 56.4% (active)
[11]
  viability decrease (inhibition): 27.7% (active)
[12]
  viability decrease (inhibition): 51.5% (active)
[13]
  inhibition: 0.811% (inactive)
[14]
  mean signal: 274 (inactive)
[15]
  red/green cell ratio (normalised): 1.27 (inactive)
[15]; [18]
  normalised cell number: 0.23
[15]; [19]
  normalised cell number: 0.29
[16]; [20]
  z-score: 0.18 (inactive) and -0.728 (inactive) and -2.21 (inactive)
[16]; [21]
  z-score: 0.0815 and 0.438 and 0.923
[2]
  remaining NAD: 10 nM (inactive)
[3]
  luciferase signal: 28 AU (inactive)
F380Y
  log fold change Tl+ flux: -0.0365 (inactive)
F380Y/beta1
  log fold change Tl+ flux: 0.0198 (inactive)
F380Y/beta2Delta
  log fold change Tl+ flux: -0.00923 (inactive)

## COC1=CC(=O)C[C@@H](C)[C@]12Oc1c(Cl)c(OC)cc(OC)c1C2=O
[5]; at 10 µM
  nuclear beta-catenin stimulation: 1.9% (inactive)
[5]; stimulation, at 2 µM
  nuclear beta-catenin stimulation: 0.3%
[6]
  insulin secretion stimulation: 6.2% (inactive)
[7]
  viability decrease: 38.4% (inactive)
[8]
  tube area decrease: 24.2% (inactive)
[9]
  GLP1 secretion stimulation: 0.1% (inactive)
[10]
  inhibition of viability: 43.7% (inactive)
[11]
  viability decrease (inhibition): 64.1% (active)
[12]
  viability decrease (inhibition): 20% (inactive)
[13]
  inhibition: 1.41% (inactive)
[14]
  mean signal: 231 (inactive)
[15]
  red/green cell ratio (normalised): 0.76 (inactive)
[15]; [18]
  normalised cell number: 1.41
[15]; [19]
  normalised cell number: 1.07
[17]; [22]
  fold change: 1.07 (inactive) and 0.956 (inactive) and 0.943 (inactive)
[17]; [23]
  fold change: 2.5 and 0.98 and 2.02
[17]; [24]
  cell count: 6100 and 6900 and 8710
[17]; [25]
  cell count: 5720 and 7210 and 9240
[16]; [20]
  z-score: 1.78 (inactive)
[16]; [21]
  z-score: 0.726
[2]
  remaining NAD: 10 nM (inactive)
[3]
  luciferase signal: 104 AU (inactive)
F380Y
  log fold change Tl+ flux: 0.00739 (inactive)
F380Y/beta1
  log fold change Tl+ flux: -0.046 (inactive)
F380Y/beta2Delta
  log fold change Tl+ flux: 0.0194 (inactive)

## C/C=C/C(=O)N(CC)c1ccccc1C
[5]; at 10 µM
  nuclear beta-catenin stimulation: 1.7% (inactive)
[5]; stimulation, at 2 µM
  nuclear beta-catenin stimulation: 0.9%
[6]
  insulin secretion stimulation: -0.4% (inactive)
[7]
  viability decrease: -18.4% (inactive)
[8]
  tube area decrease: 12.7% (inactive)
[9]
  GLP1 secretion stimulation: -3.7% (inactive)
[10]
  inhibition of viability: -11.3% (inactive)
[11]
  viability decrease (inhibition): 19.5% (inactive)
[12]
  viability decrease (inhibition): -26.5% (inactive)
[13]
  inhibition: -11.5% (inactive)
[14]
  mean signal: 254 (inactive)
[15]
  red/green cell ratio (normalised): 1.1 (inactive)
[15]; [18]
  normalised cell number: 0.88
[15]; [19]
  normalised cell number: 0.97
[17]; [22]
  fold change: 0.871 (inactive) and 0.856 (inactive) and 0.894 (inactive)
[17]; [23]
  fold change: 1.68 and 2.74 and 1.41
[17]; [24]
  cell count: 8830 and 11400 and 8670
[17]; [25]
  cell count: 10100 and 13300 and 9700
[16]; [20]
  z-score: -0.397 (inactive) and -0.423 (inactive)
[16]; [21]
  z-score: -1.25 and -1.17
[2]
  remaining NAD: 10 nM (inactive)
[3]
  luciferase signal: 64 AU (inactive)
F380Y
  log fold change Tl+ flux: 0.0255 (inactive)
F380Y/beta1
  log fold change Tl+ flux: -0.0381 (inactive)
F380Y/beta2Delta
  log fold change Tl+ flux: -0.0171 (inactive)

## NS(=O)(=O)c1cc(C2(O)NC(=O)c3ccccc32)ccc1Cl (configuration not stated)
[5]; at 10 µM
  nuclear beta-catenin stimulation: 2.1% (inactive)
[5]; stimulation, at 2 µM
  nuclear beta-catenin stimulation: 6.2%
[6]
  insulin secretion stimulation: 0.8% (inactive)
[7]
  viability decrease: -12.6% (inactive)
[8]
  tube area decrease: 2.3% (inactive)
[9]
  GLP1 secretion stimulation: -2% (inactive)
[10]
  inhibition of viability: -5.17% (inactive)
[11]
  viability decrease (inhibition): 16.8% (inactive)
[12]
  viability decrease (inhibition): -4% (inactive)
[13]
  inhibition: 7.34% (inactive)
[14]
  mean signal: 251 (inactive)
[15]
  red/green cell ratio (normalised): 1.08 (inactive)
[15]; [18]
  normalised cell number: 1.2
[15]; [19]
  normalised cell number: 1.3
[17]; [22]
  fold change: 0.98 (inactive) and 0.828 (inactive) and 0.88 (inactive)
[17]; [23]
  fold change: 1.92 and 1.71 and 1.64
[17]; [24]
  cell count: 11100 and 8640 and 10800
[17]; [25]
  cell count: 11400 and 10400 and 12300
[16]; [20]
  z-score: -0.366 (inactive)
[16]; [21]
  z-score: -0.339
[2]
  remaining NAD: 10 nM (inactive)
[3]
  luciferase signal: 36 AU (inactive)
F380Y
  log fold change Tl+ flux: -0.0172 (inactive)
F380Y/beta1
  log fold change Tl+ flux: -0.0295 (inactive)
F380Y/beta2Delta
  log fold change Tl+ flux: -0.039 (inactive)
